According to PubChem BioAssay (NCATS):
Where “and” joins values, the source holds several entries; their conditions need not be identical. Equal values may be shown once. Inconclusive results are not listed. Calls of active or inactive are those of the source. Unless noted, the call rests on the fitted dose curve; in most records, active means well fitted curve in the direction sought with a large enough effect; inconclusive means small, poorly fitted or top-dose-only effect, or another doubt; inactive means no such curve, though single readings can be large; an effect the other way counts as inactive or inconclusive.

Key:
[1] = Cellular Toxicity (caspase-3) Mesangial (AID 660);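 further: combined caspase 3 and 7 activity read by Caspase-Glo luminescence; cells exposed to compound for 16 h before the caspase read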
How it was run: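 AC50 values come from Hill-equation fits of caspase 3/7 activation, measured as Caspase-Glo luminescence in human glomerular mesangial cells exposed to compound for 16 h at 37 °C; 100% set by 100 uM tamoxifen.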

[2] = Cellular Toxicity (caspase-3) SK-N-SH (AID 661)
How it was run: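 Apoptosis readout in SK-N-SH neuroblastoma: Caspase-Glo 3/7 luminescence following 16 hr treatment in complete culture medium. Normalization used DMSO and 10 uM staurosporine controls.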

[3] = Cellular Toxicity (caspase-3) H-4-II-E (AID 663);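 further: cells exposed to compound for 16 hr before readout; 0% = DMSO basal and 100% = 100 µM tamoxifen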
How it was run: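 H-4-II-E rat hepatoma, 1500 cells/well, 5 hr settle at 37 °C; compound 16 hr, 37 °C, complete medium; Caspase-Glo 3/7, 20 min RT; luminescence. DMSO = 0%, 100 uM tamoxifen = 100%; Hill-equation AC50.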

[4] = Cellular Toxicity (caspase-3) Hek293 (AID 664);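 further: cells exposed to compound for 16 h at 37 °C before readout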
How it was run: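 Apoptosis readout: Caspase-Glo 3/7 signal in human HEK293 cells following 16-hour compound incubation. Responses scaled between DMSO baseline and 100 uM tamoxifen.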

[5] = Cellular Toxicity (caspase-3) N2a (AID 665); conditions: N2a cells, luminescence, normalized: DMSO 0%, 10 µM staurosporine 100%; at 92.2 µM (top of the series);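 further: compound exposure lasted 16 h at 37 °C before readout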
How it was run: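 Concentration-response qHTS: compound-induced caspase-3/7 luminescence in N2a cells (16 h, 37 °C), relative to DMSO and 10 uM staurosporine controls; AC50 obtained using the standard Hill equation.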

[6] = Cellular Toxicity (caspase-3) Renal Proximal Tubule (AID 667); conditions: renal proximal tubule cells; at 91.7 µM (top of the series), primary cells freshly taken from rat, solvent-only wells 0%, staurosporine 100% unless noted;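 further: cells exposed to compound for 16 hours at 37 °C before detection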
How it was run: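 Primary rat proximal tubule cells, 1000/well, 5 h plating at 37 °C, then compound 16 h at 37 °C. Caspase-Glo 3/7 reagent, 1 h RT, luminescence. Normalized to DMSO (basal) and 10 uM staurosporine (100%); Hill-fit AC50.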

[7] = MultiTox-Fluor Cytotoxicity Assay - LYMP1-001 - Dead Cells (AID 946)
How it was run: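 Seed 2500 LYMP1-001 cells/well, incubate 5 hr at 37 C; add compound, 16 hr at 37 C; add MultiTox-Fluor reagent, 60 min RT; read dead-cell fluorescence Ex/Em=485/520. Normalize to DMSO and 15 uM tetraoctylammonium bromide.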

[8] = Cell Viability - LYMP1-002 - Assay at 16 hr (AID 948);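 further: 0% = DMSO alone and full effect = 92 µM tetraoctylammonium bromide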
How it was run: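 Human lymphoblastoid cells (LYMP1-002), 2500/well, were preincubated 5 hr at 37 C, then exposed to compounds for 16 hr at 37 C in complete medium. Cellular ATP was read by CellTiter-Glo luminescence after 30 min at room temperature; AC50 from Hill fits.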

[9] = MultiTox-Fluor Cytotoxicity Assay - LYMP1-002 - Live Cells (AID 955); further: on the % scale 0 is the no-effect control and ±100 the full control effect
How it was run: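 In this qHTS viability format, lymphoblastoid cells (LYMP1-002, human) received compound for 16 hr at 37 C. Fluorogenic GF-AFC cleavage by viable cells was detected at 405/510 nm after 1 h at room temperature.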

[10] = MultiTox-Fluor Cytotoxicity Assay - LYMP1-003 - Dead Cells (AID 961); further: nearly all actives have a fitted effect of over 70% in size
How it was run: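 LYMP1-003 lymphoblastoid, 2500 cells/well, 5 hr settle then 16 hr cpd at 37 C; MultiTox-Fluor reagent 60 min RT; Ex/Em 485/520 dead-cell signal; norm. DMSO = 0%, 15 uM tetraoctylammonium bromide = 100%; Hill AC50.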

[11] = MultiTox-Fluor Cytotoxicity Assay - LYMP1-003 - Live Cells (AID 962);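 further: 0% = DMSO only and full loss = 92 µM tetraoctylammonium bromide; cytotoxic hits lower the live-cell protease signal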
How it was run: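 Human lymphoblastoid line LYMP1-003 in complete culture medium, treated 16 hr with titrated compounds. Viable cells quantified via cell-permeant GF-AFC substrate fluorescence; AC50 derived by Hill fitting.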

[12] = Cell Viability - LYMP1-003 - Assay at 24 hr (AID 963);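 further: plate controls were DMSO only for no effect and tetraoctylammonium bromide positive control for full effect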
How it was run: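 The lymphoblastoid line was treated with titrated compounds for 24 hours, and viable cell number estimated from luciferase-based ATP luminescence.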

[13] = Cell Viability - LYMP1-003 - Assay at 40 hr (AID 964); further: on the % scale 0 is the no-effect control and ±100 the full control effect; nearly all actives have a fitted effect of over 60% in size
How it was run: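 Acute toxicity is scored as a concentration-dependent loss of intracellular ATP in LYMP1-003 cells (2500/well, complete medium) after 40 hr at 37 C, measured by CellTiter-Glo luminescence; AC50 values derive from standard Hill modelling.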

[14] = Cell Viability - LYMP2-025 (AID 976);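 further: plate controls were DMSO only for no effect and tetraoctylammonium bromide control for full effect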
How it was run: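 Luminescent ATP readout after 24 hr treatment of a human lymphoblastoid line (LYMP2-025, 2500 cells/well, 37 C). Reagent developed 30 min at room temperature; AC50 fitted with the Hill equation.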

[15] = Cell Viability - LYMP2-002 (AID 977);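 further: compound exposure lasted 24 h at 37 °C; plate controls were DMSO only for no effect and 92 µM tetraoctylammonium bromide for full effect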
How it was run: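 Human lymphoblastoid cells, 2500/well, complete medium; 5 h 37 C settle; compound 24 h 37 C; CellTiter-Glo, 30 min RT; luminescence. Decrease in ATP = cytotoxicity; AC50 via Hill equation.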

[16] = Cell Viability - LYMP2-006 (AID 978); further: on the % scale 0 is the no-effect control and ±100 the full control effect; nearly all actives have a fitted effect of over 60% in size
How it was run: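 Human lymphoblastoid cells, 2500 per well, were preincubated 5 hr at 37 C, then exposed to compounds for 24 hr at 37 C in complete medium. Viability was read as intracellular ATP by CellTiter-Glo luminescence; AC50 from Hill-equation fits of qHTS concentration-response data.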

[17] = qHTS assay for small molecule agonists of the antioxidant response element (ARE) signaling pathway measured by Nrf2-dependant transcriptional activity (AID 720636; active means well fitted curve in the direction sought with a large enough effect in the repeat runs; an effect the other way counts as inactive or inconclusive;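 further: HepG2 cells with an ARE-driven luciferase reporter; % of control where 0% means no effect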)
How it was run: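 HepG2 ARE-luc reporter line, 1% dialyzed FBS; 6 hr attachment at 37 C, compound pinned in, 16 hr at 37 C/5% CO2; ONE-Glo, 30 min RT, luminescence read.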

[18] = qHTS assay for small molecule agonists of the antioxidant response element (ARE) signaling pathway measured by Nrf2-dependant transcriptional activity - cell viability counter screen (AID 720653; active means well fitted curve in the direction sought with a large enough effect in the repeat runs; an effect the other way counts as inactive or inconclusive; further: on the % scale 0 is the no-effect control and ±100 the full control effect); conditions: ARE-bla HepG2 viability, CellTiter-Glo ATP luminescence, 16 h; stronger effect = lower value
How it was run: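 ARE-bla HepG2 cells treated with compounds for 16 h at 37C; this counter screen measures viability as intracellular ATP by CellTiter-Glo luminescence after 30 min at room temperature.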

[19] = qHTS assay for cell viability of HEK293 cells (AID 743288); conditions: ATP luminescence (CellTiter-Glo), 18 h; max response: stronger effect = lower value; further: on the % scale 0 is the no-effect control and ±100 the full control effect; nearly all actives have a fitted effect of over 50% in size
How it was run: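 After 18 h compound exposure at 37 C, parental HEK293 cells (2,000/well) are lysed with CellTiter-Glo and luminescence is read following 30 min at room temperature.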

[20] = qHTS assay for cell viability of the p53RE-bla HCT-116 cell line (AID 743292); further: on the % scale 0 is the no-effect control and ±100 the full control effect; nearly all actives have a fitted effect of over 55% in size
How it was run: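 Luminescent ATP quantitation (CellTiter-Glo) served as the viability read-out; reagent was added after 16 h compound exposure at 37 C and read after 30 min at room temperature. Cells: p53RE-bla HCT-116, 4,000 per well.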

C[N+](C)(C)Cc1ccccc1
inactive: outcome [1] | outcome [2] | outcome [3] | outcome [4] | caspase-3 activation [5] -0.692% | caspase-3 activation [6] 4.55% [at 91.7 µM] | Potency [7] | Potency [8] | outcome [9] | Potency [10] | Potency [11] | Potency [12] | Potency [13] | Potency [14] | Potency [15] | Potency [16] | outcome [17] | max response [18] -0.49% and -11.3% | max response [19] 3.84% and -11.6% | Potency [20]

c1ccc(OP(Oc2ccccc2)Oc2ccccc2)cc1
inactive: outcome [1] | outcome [2] | outcome [3] | outcome [4] | caspase-3 activation [5] 0.755% | caspase-3 activation [6] 1.22% | Potency [7] | Potency [8] | outcome [9] | Potency [10] | Potency [11] | Potency [12] | Potency [13] | Potency [14] | Potency [15] | Potency [16] | outcome [17] | max response [18] 3.55% and -14.3% | max response [19] -13.6% and -7.52% | Potency [20]

Cc1cccc(C#N)c1
inactive: outcome [1] | outcome [2] | outcome [3] | outcome [4] | caspase-3 activation [5] -2.05% | caspase-3 activation [6] 10.9% | Potency [7] | Potency [8] | outcome [9] | Potency [10] | Potency [11] | Potency [12] | Potency [13] | Potency [14] | Potency [15] | Potency [16] | outcome [17] | max response [18] -8.19% | max response [19] 0.442% | Potency [20]

O=NN(CCO)CCO
inactive: outcome [1] | outcome [2] | outcome [3] | outcome [4] | caspase-3 activation [5] -1.3% | caspase-3 activation [6] 4.45% | Potency [7] | Potency [8] | outcome [9] | Potency [10] | Potency [11] | Potency [12] | Potency [13] | Potency [14] | Potency [15] | Potency [16] | outcome [17] | max response [18] -8% | max response [19] -4.1% | Potency [20]

CCOP(=S)(OCC)Oc1ccc([N+](=O)[O-])cc1
inactive: outcome [1] | outcome [2] | outcome [3] | outcome [4] | caspase-3 activation [5] -4.19% and -4.51% | caspase-3 activation [6] 14.9% and 4.17% | Potency [7] | Potency [8] | outcome [9] | Potency [10] | Potency [11] | Potency [12] | Potency [13] | Potency [14] | Potency [15] | Potency [16] | outcome [17] | max response [18] -2.59% and 6.4% and 13.8% | max response [19] 0.0323% and -20.7% and -1.59% | Potency [20]

Nc1c(Cl)c(Cl)nc(C(=O)O)c1Cl
inactive: outcome [1] | outcome [2] | outcome [3] | outcome [4] | caspase-3 activation [5] -2.12% | caspase-3 activation [6] -0.472% | Potency [7] | Potency [8] | outcome [9] | Potency [10] | Potency [11] | Potency [12] | Potency [13] | Potency [14] | Potency [15] | Potency [16] | outcome [17] | max response [18] 5.28% and -6.28% and -12.8% | max response [19] -0.605% and -10.4% and -8.99% | Potency [20]

Cc1ccc([N+](=O)[O-])cc1C
inactive: outcome [1] | outcome [2] | outcome [3] | outcome [4] | caspase-3 activation [5] -3.15% | caspase-3 activation [6] -2.52% | Potency [7] | Potency [8] | outcome [9] | Potency [10] | Potency [11] | Potency [12] | Potency [13] | Potency [14] | Potency [15] | Potency [16] | outcome [17] | max response [18] 4.05% and -7% | max response [19] -0.535% and -15% | Potency [20]
